Laboratory results from the supplement of paper PMC6555819.

Columns and labels:
Assay in all cases: PBM binding z-score (relative to random genomic background probes); higher = stronger binding; sequences stand for … in GC…GCGATTGACAGCGTAGAATGAAGG
[1] = test system: FXR:RXRa (NR concentration 270 nM, RXRa partner concentration 90 nM)
In short: (§1)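 Probes were double-stranded and carried 34-nt variable regions with direct-repeat seeds, single-nucleotide variants, half-site ablations and random human genomic background sequences, printed on custom Agilent 4×180K protein-binding microarrays. Arrays were incubated 1 h with ligand-free nuclear receptor dimers in PBS pH 7.4, 2% milk, 0.02% Triton X-100, 1 mM DTT, 0.2 mg/mL BSA and 0.4 mg/ml salmon testes DNA. Antibodies against each partner (one per run) detected binding, and scanned fluorescence was regression-normalized. Binding z-scores use the random background probes as reference.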

[2] = test system: LXRa:RXRa (NR concentration 270 nM, RXRa partner concentration 90 nM)
In short: as §1

[3] = test system: LXRa homodimer (NR concentration 270 nM)
In short: as §1

[4] = test system: LXRb:RXRa (NR concentration 270 nM, RXRa partner concentration 90 nM)
In short: as §1

[5] = test system: LXRb homodimer (NR concentration 270 nM)
In short: as §1

[6] = test system: PPARa:RXRa (NR concentration 270 nM, RXRa partner concentration 90 nM)
In short: as §1

[7] = test system: PPARg:RXRa (NR concentration 180 nM, RXRa partner concentration 90 nM)
In short: as §1

[8] = test system: PPARg:RXRa 270nM:90nM, anti-RXR (NR concentration 270 nM, RXRa partner concentration 90 nM)
In short: as §1

[9] = test system: PPARg:RXRa 30nM:10nM, anti-RXR (NR concentration 30 nM, RXRa partner concentration 10 nM)
In short: as §1

[10] = test system: PPARg:RXRa 90nM:30nM, anti-RXR (NR concentration 90 nM, RXRa partner concentration 30 nM)
In short: as §1

[11] = test system: PPARg:RXRa DBDmut IVT, anti-RXR (DBD mutation: RXRa K156A/R161A, NR concentration 270 nM, RXRa partner concentration 90 nM)
In short: as §1

[12] = test system: PPARg:RXRa IVT, anti-PPARg (NR concentration 270 nM, RXRa partner concentration 90 nM)
In short: as §1

[13] = test system: PPARg DBDmut:RXRa IVT, anti-PPARg (DBD mutation: PPARg1 K132A/R137A, NR concentration 270 nM, RXRa partner concentration 90 nM)
In short: as §1

[14] = test system: PPARg DBDmut IVT, anti-PPARg (DBD mutation: PPARg1 K132A/R137A, NR concentration 270 nM)
In short: as §1

[15] = test system: PPARg homodimer (NR concentration 180 nM)
In short: as §1

[16] = test system: PXR:RXRa (NR concentration 270 nM, RXRa partner concentration 90 nM)
In short: as §1

[17] = test system: PXR homodimer (NR concentration 270 nM)
In short: as §1

[18] = test system: RARa:RXR (NR concentration 270 nM, RXRa partner concentration 90 nM)
In short: as §1

[19] = test system: RARa homodimer (NR concentration 270 nM)
In short: as §1

[20] = test system: RARb:RXRa (NR concentration 270 nM, RXRa partner concentration 90 nM)
In short: as §1

Sequence	PBM binding z-score [1]	PBM binding z-score [2]	PBM binding z-score [3]	PBM binding z-score [4]	PBM binding z-score [5]	PBM binding z-score [6]	PBM binding z-score [7]	PBM binding z-score [8]	PBM binding z-score [9]	PBM binding z-score [10]	PBM binding z-score [11]	PBM binding z-score [12]	PBM binding z-score [13]	PBM binding z-score [14]	PBM binding z-score [15]	PBM binding z-score [16]	PBM binding z-score [17]	PBM binding z-score [18]	PBM binding z-score [19]	PBM binding z-score [20]
AGATTGAGGTTATTAAGATCAGGGAATTGCGGTC	1.61	1.28	0.39	1.32	0.271	2.42	1.08	1.65	0.461	1.17	2.3	2.34	0.654	0.969	1.25	1.32	0.669	1.33	0.972	1.41
TCTATTAGTTGAAGGGCAATCGACGAGTCCGTTT	0.797	0.889	0.341	0.908	0.176	0.795	0.0366	1.98	3.75	2.67	2.4	0.352	-0.193	-0.223	0.916	0.833	0.904	0.162	0.81	1.24
AGAATGAGGTTATTAAGATCATGGAATTGCGGTC	1.63	1.62	0.0389	1.29	-0.00587	2.75	1.91	2.37	0.464	1.49	3.59	3.1	0.789	1.06	0.459	1.53	1.15	1.53	0.293	1.36
AGAACGAGGGCACGCTGAGTTGATAACAGAGTAG	0.997	0.505	-0.474	0.399	-0.662	2.29	2.11	1.82	0.679	1.14	4.19	3.68	0.246	0.187	0.159	1.33	0.018	0.895	-0.194	2.4
CCGACCGGGGCATAAGGTTACCATAAGCCAGCCC	0.604	1.92	-0.254	0.72	-1.04	1.75	1.09	1.45	-0.188	0.731	0.165	0.416	-0.828	-1.51	0.811	0.533	-0.0926	1.79	-0.565	1.8
TCTTGTACATCAATAGAGGTTAAGAAAGTGCGCT	0.725	3.49	0.473	1.79	0.532	1.82	0.201	1.72	3.01	2.08	1.8	1.66	1.53	1.13	0.454	2.94	0.485	1.98	0.123	1.08
GATGCTAGGTCAACTGATGGTCAGCTAAAGCTCG	3.82	3.15	0.377	2.11	0.0631	3.62	2.79	2.97	0.474	1.77	3.82	3.75	-0.0408	-0.329	1.48	1.45	-0.415	2.58	-0.157	4.11
GGAACGAGGGCATTCGAGTTGTTAGCATGGCGAT	0.97	0.548	-0.561	-0.135	-0.712	1.18	0.562	0.571	-0.377	0.0631	3.22	1.99	-0.193	-0.86	-0.473	1.99	0.576	0.173	-0.666	1.81
CGATCTAGGTCATCCAGGACAGTGAATACATTGA	4.46	2.5	0.582	2.09	0.272	4.82	7.36	6.3	3.7	5.8	7.91	8.21	6.15	1.47	2.27	2.13	1.59	2.41	0.582	3.89
TCTATAAGTTGATTAGGGCAACCGAAACAGCGGA	0.561	0.285	0.0111	0.135	-0.0997	1.13	0.429	2.02	3.59	2.83	2.11	1.45	0.91	0.949	0.532	0.227	0.561	0.489	0.661	1.13
ATATGTAGGTTAGCTGGGGACATTCAGACTAGGC	1.86	1.8	0.679	1.14	0.544	2.64	3.46	2.89	1.12	2.16	6.96	6.07	2.18	1.88	1.9	2.92	0.356	1.71	1.2	1.22
ATCTCTAGGTAACAAGTTCATTGAAAGAGAGGAC	1.22	1.89	1.5	1.8	1.27	2.75	2.82	3.03	1.55	2.63	3.39	3.28	1.38	1.78	1.57	3.71	5.1	2.06	1.52	1.89
TCACATAGGTAAACAGGTGAAAGTCCGTAAGTTA	0.14	0.698	0.285	0.803	-0.368	2.06	1.27	2.75	3.62	3.11	2.55	2.23	0.587	0.655	1.1	0.542	0.449	0.976	-0.0341	0.847
ACATACGGGTCAACGAGGTTATAGCACGCGTATA	5.59	4.74	0.827	3.97	0.73	5.39	5.65	4.94	1.99	3.86	3.32	4.26	2.04	0.961	2.67	5.01	2.89	5.03	1.03	3.99
